ERK EGF inh = EGF-driven ERK pathway inhibition. 0.41% of 130,000 active. AID 1454. Potency, µM (highest dose often 11.5 µM), for the others: at the top dose activity change, negative = inhibition, usual class: inhibitors. HEK293-V1b, EGF-stimulated phospho-ERK AlphaScreen;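 note: potency is the fitted concentration of half-maximal effect; plate controls were stimulated vehicle wells for no effect and unstimulated vehicle basal for full effect; nearly all actives have a fitted effect of over 55% in size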
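Homogeneous cell-based phospho-ERK assay: HEK293/V1b cells in 1% FBS, compound 30 min then EGF 5 min, AlphaScreen luminescence. Activity normalized between DMSO and 25 nM EGF controls; AC50 from Hill modelling.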
pERK EGF inh = confirmation of ERK pathway inhibitors under EGF stimulation; Potency, µM (titrated, usually from 57.5 µM), for the others: top-dose activity change, negative = inhibition, hits mostly inhibitors; shares compounds with ERK EGF inh; 60% of 60 active; AID 1725; HEK293 EGF-stimulated ERK phosphorylation, AlphaScreen
cRaf kinase inh = blocks human c-Raf kinase activity. shares compounds with ERK EGF inh. c-Raf kinase inhibition, homogeneous biochemical assay. activity change, negative = inhibition, % at 76.9 µM. 70 tested, under 10 active
MEK inh = MEK1 (human) kinase inhibition; shares compounds with ERK EGF inh; homogeneous MEK kinase activity assay, ERK pathway; Potency, µM (doses to about 76.9 µM), inactives show at the top dose activity change, negative = inhibition, hits mostly inhibitors; 70 tested, under 10 active; AID 1732
Target sequence (Q02750 whole entry, looked up): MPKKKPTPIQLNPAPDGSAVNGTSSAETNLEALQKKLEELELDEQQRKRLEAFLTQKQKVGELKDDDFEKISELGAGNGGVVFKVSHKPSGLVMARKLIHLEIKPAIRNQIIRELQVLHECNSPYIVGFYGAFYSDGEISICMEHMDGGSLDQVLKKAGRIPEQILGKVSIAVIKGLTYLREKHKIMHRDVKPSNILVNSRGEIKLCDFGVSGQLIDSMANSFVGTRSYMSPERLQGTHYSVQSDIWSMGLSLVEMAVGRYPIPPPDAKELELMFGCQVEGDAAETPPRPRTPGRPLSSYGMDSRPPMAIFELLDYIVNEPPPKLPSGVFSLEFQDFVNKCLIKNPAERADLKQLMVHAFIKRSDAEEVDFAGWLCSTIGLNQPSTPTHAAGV
* = called active by the depositor; ? = inconclusive; · = not tested or not shown; ! = a repeat was not active; [ ] = another dose, or the depositor's remark. Shown is part of a subset that was picked to be rich in hits. Calls come from the whole dose curve; as a rule, active = well fitted curve in the direction sought with a large enough effect; inconclusive = small, poorly fitted or top-dose-only effect, or another doubt; inactive = no such curve, though single readings can be large; an effect the other way counts as inactive or inconclusive.

SMILES | ERK EGF inh | others
COC(=O)[C@@]1(Cc2ccccc2)[C@H]2c3cc(C(=O)N(C)C)[nH]c3C[C@H]2CN1C(=O)c1ccccc1 | -8%
CC(=O)c1c(O)n(-c2cccc(Cl)c2)c(=O)[nH]c1=O (tested in a mixture with another compound) | -10%[57.5 µM]
CC1O[C@@H](O[C@@H]2C(O)C[C@H](O[C@@H]3C(O)C[C@@H](OC4CC[C@@]5(C)C6CC[C@]7(C)C(C8=CC(=O)OC8)CC[C@@]7(O)C6CC[C@@H]5C4)OC3C)OC2C)CC(O)[C@H]1O (some centres undefined) | 10%
O=c1[nH]c2ccccc2n1C1CCN(CCCC(c2ccc(F)cc2)c2ccc(F)cc2)CC1 | 25µM*!
CC(C)CCCC1(C)C=Cc2c(O)c3c(c(CCC(C)C)c2O1)OC12C(CC4CC1C(C)(C)OC2(CCC(C)C(=O)O)C4O)C3=O (centres undefined) | 5%
C[C@@H]1O[C@@H](O[C@H]2CC[C@]3(C=O)C4CC[C@]5(C)[C@@H](C6=CC(=O)OC6)CC[C@]5(O)[C@@H]4CC[C@]3(O)C2)[C@H](O)[C@H](O)[C@H]1O (some centres undefined) | 10%
Cn1nc(-c2ccccc2)nc2c(=O)n(C)c(=O)nc1-2 | · | cRaf kinase inh=?;MEK inh=0.71µM*
CC[n+]1c(/C=C/C=C/c2ccc(N(C)C)cc2)sc2ccccc21 | 16µM*
O=C(Nc1cccc(F)c1)N1CC2(CCNCC2)C1 | 9%
CCn1nc(-c2ccccc2)nc2c(=O)n(C)c(=O)nc1-2 | 0% | cRaf kinase inh=?;MEK inh=0.63µM*
C=C(CC1CC(O)[C@]2(C)OC3CC4OC5C[C@]6(C)O[C@]7(C)CCC8OC9C[C@]%10(C)OC%11C(C)=CC(=O)OC%11CC%10OC9C[C@@H](C)C8OC7CC6O[C@]5(C)C/C=C\C4OC3CC2O1)C(=O)O (some centres undefined) | -12%[57.5 µM]
Oc1ccc2[nH]cc(CCCCN3CC=C(c4ccccc4)CC3)c2c1 | 1%
O=C1C=CC[C@@H]2[C@H]3CCCN4CCC[C@@H](CN12)[C@@H]34 | -5%
CCCN1CCCC2Cc3[nH]ncc3CC21 (centres undefined) | 5%
CC(C)C(O)(C(=O)OC[C@@H]1CC[N+]2([O-])CCCC12)C(C)O (some centres undefined) | -17%
CCNC(=O)[C@H]1O[C@@H](n2cnc3c(N)ncnc32)[C@H](O)[C@@H]1O | 8.9µM*
Cc1nc2c(=O)n(C)c(=O)nc-2n(C)n1 | 22% | cRaf kinase inh=?;MEK inh=?
CC(C)N(CC[C@@](C(N)=O)(c1ccccc1)c1ccccn1)C(C)C | 15%[25.7 µM]
COC1=C[C@H]2[C@H]3Cc4ccc(OC)c(O)c4[C@@]2(CCN3C)CC1=O | -10%
CCN1C(=O)NC(=O)/C(=C/c2cc(C)n(-c3sc(C)c(C)c3C#N)c2C)C1=O | ? | pERK EGF inh=-4%;cRaf kinase inh=-9;MEK inh=?
N#Cc1ccc(CN2CCC3(CC2)CCN(C(=O)Oc2ccccc2)CC3)cc1 | -3%
Cc1ccccc1-c1cncnc1NCCc1cnc[nH]1 | 14%
c1ccc(N2CCC3(CCNCC3)CC2)nc1 | -13%
O=c1ccc2cc(OC3OC(CO)C(O)C(O)C3O)c(O)cc2o1 (centres undefined) | 18%
CNc1ccccc1C(=O)O | 23%
SMILES | ERK EGF inh | others
CN(C)c1ccc(/C=C/c2cc[n+](C)c3ccccc23)cc1 | 14%
C[C@@H]1OC(OC2C(OC3CC[C@@]4(C)C5CC=C6C7CC(C)(C)CC[C@@]7(C(=O)O)CCC6(C)C5(C)CCC4[C@]3(C)CO)OCC(O)C2O)C(O)C(O)C1O (some centres undefined) | 28µM*
CCCN1C[C@H](C)N([C@H](c2ccc(C(=O)N(CC)CC)cc2)c2cccc(OC)c2)C[C@H]1C | -7%
C[C@H](N)Cc1c[nH]c2ccc(OCc3cccs3)cc12 | -2%
O=C1Nc2cc(Cl)c(Cl)cc2N2CCNC[C@H]12 | 8%
CCCN1CCCC(c2cccc(O)c2)C1 (centres undefined) | 16%
CC1(C)C[C@H]2C=C(C=O)[C@]3(C=O)C[C@]3(C)[C@H]2C1 | 10µM*
NC(N)=Nc1ccc2[nH]c3c(c2c1)C[C@]1(O)[C@@H]2Cc4ccc(O)c5c4[C@]1(CCN2CC1CC1)[C@@H]3O5 | -10%
NC(=O)c1cn(C2OC(CO)C(O)C2O)c2ncnc(N)c12 (centres undefined) | -2%
COC(=O)C12C/C=C\Cc3ccccc3[C@@H]1CNC2=O (some centres undefined) | 0%
C=C(CO)CC1CC(O)[C@]2(C)OC3CC4OC5C[C@]6(C)O[C@]7(C)CCC8OC9C[C@]%10(C)OC%11C(C)=CC(=O)OC%11CC%10OC9C[C@@H](C)C8OC7CC6O[C@]5(C)C/C=C\C4OC3CC2O1 (some centres undefined) | -17%[57.5 µM]

Screening data (PubChem)
